Measurements taken from PubChem BioAssay (EPA / NIEHS).
Active and inactive are the calls of the source. Rule for the calls: active = hit-call score of the fitted dose curve at least 0.9, where 1 is the maximum; inactive = score below 0.9.

System: not listed separately
Test: CCTE_Deisenroth_5AR_NBTE_acceptor: CCTE's 5alpha-reductase NanoBRET Target Engagement Assay - Autofluorescence Screen, Deisenroth Lab (AID 2284321);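 note: compound fluorescence in the acceptor channel under 460 nm excitation flags autofluorescence artifacts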
Details: actives raise or lower the signal
Summary of the method: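 Acceptor fluorescence intensity was read as an artifact-detection endpoint. Test chemicals at an assumed nominal 100 uM were excited at 460 nm across three independent runs. Activity was fitted bidirectionally against DMSO.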

Row | Structure (SMILES) | outcome | AC50
1 | CCCCCCCC/C=C\CCCCCCCC(=O)O | inactive | 
2 | COC(=O)c1c(C)cc(O)c(C)c1O | inactive | 
3 | CC1=NN(c2cc(S(=O)(=O)O)ccc2Cl)C(=O)C1N=Nc1ccccc1 (stereo not given) | inactive | 
4 | Oc1ccc(Cl)cc1Cc1cc(Cl)ccc1O | inactive | 
5 | CCCCCCCC[N+](C)(CCCCCCCC)CCCCCCCC |  | 8.7 µM (active)
6 | CCCc1ccc(OC)cc1 | inactive | 
7 | CN(C)c1ccc(C(=N)c2ccc(N(C)C)cc2)cc1 | inactive | 
8 | Cc1ccc(C(C)c2ccc(C)c(C)c2)cc1C | inactive | 
9 | C1CN(SSN2CCOCC2)CCO1 | inactive | 
10 | CCN(CCC#N)c1ccc(N=Nc2c(Cl)cc([N+](=O)[O-])cc2Cl)cc1 | inactive | 

System: SRD5A2 (gene 6716)
Test: CCTE_Deisenroth_5AR_NBTE_ratio: CCTE's 5alpha-reductase NanoBRET Target Engagement Assay - Ratio, Deisenroth Lab (AID 2284322)
Details: actives raise or lower the signal
Summary of the method: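 Reverse-transfect HEK293T with pNLF1-C-SRD5A2, express 20 h. Pre-incubate cells with chemical 3 h (8-point series, 10 nM - 29.9 uM, duplicate). Add testosterone tracer, 2 h more. Add substrate/inhibitor, read donor and acceptor emission.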

Row | Structure (SMILES) | outcome | AC50
11 | CCCCCCCC/C=C\CCCCCCCC(=O)O | inactive | 
12 | COC(=O)c1c(C)cc(O)c(C)c1O | inactive | 
13 | CC1=NN(c2cc(S(=O)(=O)O)ccc2Cl)C(=O)C1N=Nc1ccccc1 (stereo not given) |  | 10 µM (active)
14 | Oc1ccc(Cl)cc1Cc1cc(Cl)ccc1O |  | 29 µM (active)
15 | CCCCCCCC[N+](C)(CCCCCCCC)CCCCCCCC |  | 20.1 µM (active)
16 | CCCc1ccc(OC)cc1 | inactive | 
17 | CN(C)c1ccc(C(=N)c2ccc(N(C)C)cc2)cc1 |  | 22.6 µM (active)
18 | Cc1ccc(C(C)c2ccc(C)c(C)c2)cc1C |  | 50 µM (active)
19 | C1CN(SSN2CCOCC2)CCO1 | inactive | 
20 | CCN(CCC#N)c1ccc(N=Nc2c(Cl)cc([N+](=O)[O-])cc2Cl)cc1 |  | 10 µM (active)
